Source: PubChem BioAssay (National Center for Advancing Translational Sciences (NCATS))
Most compounds without a hit are left out; they make up all but 2.2% or so of the library.
VACV Venus inh = vaccinia inhibition (Venus reporter). Potency, µM (series often up to 36.5 µM), without a hit: at the highest dose activity change, negative = inhibition, usual class: inhibitors. hit rate 0.46% among 330,000. AID 720580. Vaccinia virus Venus reporter expression, fluorescence; calls by dose curve; tested in A549 cells; note: nearly all actives have a fitted effect of over 30% in size
VACV mCherry inh = vaccinia inhibition (mCherry reporter) | Potency, µM (series often up to 36.5 µM), for the others: top-dose activity change, negative = inhibition, actives largely listed as inhibitors | hit rate 0.63% among 310,000 | Vaccinia virus mCherry reporter infection, fluorescence; calls by dose curve; tested in A549 cells; note: nearly all actives have a fitted effect of over 35% in size
FMDV antiviral = foot and mouth disease virus antiviral activity. FMDV antiviral cell-based qHTS. Potency, µM (titrated, usually from 57.9 µM), inactives show top-dose activity change, negative = inhibition, actives largely listed as inhibitors. hit rate 1.2% among 410,000. AID 1159524; calls by dose curve; tested in HEK293T cells; note: read-out not given here; nearly all actives have a fitted effect of over 45% in size
Giardia FBPA inh = inhibitors of Giardia lamblia fructose-1,6-bisphosphate aldolase | A8B2U2 | purified Giardia FBPA | Potency, µM (top dose mostly 59.6 µM), for inactives: at the highest dose activity, negative = inhibition, actives largely listed as inhibitors | hit rate 0.71% among 290,000 | AID 2451; active = well fitted inhibition curve with a large enough effect; inconclusive = small, poorly fitted or top-dose-only effect, or effect the other way; note: nearly all actives have a fitted effect of over 55% in size
Target sequence (A8B2U2 whole entry, looked up): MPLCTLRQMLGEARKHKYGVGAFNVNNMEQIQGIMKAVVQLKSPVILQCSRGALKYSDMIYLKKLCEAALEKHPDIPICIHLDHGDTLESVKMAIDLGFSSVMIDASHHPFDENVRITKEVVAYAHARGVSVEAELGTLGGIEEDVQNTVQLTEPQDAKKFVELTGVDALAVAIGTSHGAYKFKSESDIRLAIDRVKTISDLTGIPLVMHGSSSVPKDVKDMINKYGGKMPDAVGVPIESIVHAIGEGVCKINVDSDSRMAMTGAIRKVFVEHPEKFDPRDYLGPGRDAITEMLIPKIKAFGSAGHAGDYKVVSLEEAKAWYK
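40 nM FBPA preincubated 10 min at RT with compound (up to 57.5 uM final), then substrate plus GAPDH/TPI/NAD/arsenate coupling and diaphorase/resazurin added. Fluorescence read after 20 min at RT, 525/598 nm.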
Starred values were filed as active, the others as inactive; i = inactive; ? = inconclusive; . = no result shown; [ ] = another dose, or the depositor's remark. % is set by controls: 0 for no effect and ±100 for the full control effect; potency is the fitted concentration of half-maximal effect.

SMILES	VACV Venus inh	VACV mCherry inh	FMDV antiviral	Giardia FBPA inh
Cc1cnc(C)c(-c2cccc3c2OC(CNC(=O)C2(c4ccc(Cl)cc4)CC2)C3)n1 (stereo not drawn)	-5%	-10%	-8%	.
C[N+](C)(C)Cc1ccccc1	-9%	-12%	35µM*	3%
CCn1c(=O)cc(SCC(=O)Nc2cccc(SC)c2)c2ccccc21	.	.	20µM*	?
CCn1c(C)nc2cc(C(=O)N/N=C/c3cccc(OC)c3O)ccc21	?	10µM*	5%	8%
COCC1CCCN(Cc2ccc3c(c2)CN(C(=O)c2cc(-c4ccccc4)n[nH]2)CCO3)C1 (stereo not drawn)	-17%	-8%	-20%	.
CSc1nnc(NC(=O)c2nc(S(=O)(=O)Cc3ccccc3F)ncc2Cl)s1	-6%	i	7.1µM*	?
Cc1cc(C)c2c(NC(=O)CCl)nn(C)c2n1	?	4.5µM*	?	-1%
COc1ccc(CCNc2oc(COc3ccccc3F)nc2C#N)cc1	.	.	1%	-5%
Cc1nc2ccc(NC(=O)c3cccc(S(=O)(=O)N4CC(C)OC(C)C4)c3)cc2s1 (stereo not drawn)	?	.	20µM*	-7%
CC(=O)Nc1ccc(NC(=O)c2nc(S(=O)(=O)Cc3ccccc3)ncc2Cl)cc1	.	.	32µM*	.
COc1ccccc1-c1cc(C(F)(F)F)nc(S(=O)(=O)CCCC(=O)Nc2ccc(F)c(Cl)c2)n1	5%	4%	0%	.
O=C(C[n+]1ccccc1Cl)c1ccc(O)c(O)c1	-5%	41%	.	.
Cc1cccc(-n2c(SCC(=O)Nc3ncc(Cl)cc3Cl)nc3ccccc32)c1	-24%	3.2µM*	0%	-1%
O=C1/C(=C/N(C(=O)c2ccco2)c2ccc(Br)cc2)Sc2ccccc21	16%	218%	11µM*	0%
CCC(=O)[C@@H](C)[C@@H](O)[C@H](C)C[C@@H](C)C1OC(=O)C[C@@]2(O)CC=C(C)C(O2)C(C)=CCCC[C@H](O[C@H]2C[C@@H](OC(N)=O)[C@H](O)[C@@H](C)O2)C=C[C@H](C)C[C@H]1C (stereo partly drawn)	?	?	18µM*	.
O=C(/C=C/c1ccc(Br)cc1)c1ccc(NC2=NCCCS2)cc1	.	.	16µM*	-11%
CN1C(=O)Cc2cc(S(=O)(=O)CCC(=O)Nc3ccc(Cl)c(C(F)(F)F)c3)ccc21	-17%	-37%	-14%	.
O=S(=O)(c1ccccc1)N1CCN(c2ccnc3cc(Cl)ccc23)CC1	?	?	25µM*	-3%
Cc1c(C(=O)N2CCN(C)CC2)sc2ncnc(NCC3(c4ccccc4)CCOCC3)c12	0%	i	-10%	.
C#CCN(C[C@@H]1[C@@H](OC(=O)NCc2ccco2)[C@@H](OC(=O)NCc2ccco2)Cn2c(=O)ccc(=O)n21)S(=O)(=O)c1ccc(C)cc1	7.9µM*	?	6.3µM*	.
COCCCNC(=O)C[C@H]1C[C@H](C(=O)N2CCCCC2)[C@@]2(CCc3ccccc3)c3[nH]c4ccc(Cl)cc4c3CCN2C1=O	?	?	40µM*	.
COc1cc(NC(=O)Cn2nc(C(F)(F)F)c(Br)c2C)cc([N+](=O)[O-])c1	?	-22%	40µM*	2%
COc1ccc(C(=O)Nn2c(SCC(=O)c3ccc(Cl)cc3)nc3ccccc3c2=O)cc1	.	.	-28%	6%
COc1cc(=O)n2c(c1C(=O)N(C)Cc1nonc1C)CCN(Cc1cc(F)ccc1F)CC2	8%	-4%	-4%	.
C=CCNc1nnc(Sc2ncccc2[N+](=O)[O-])s1	?	10µM*	4%	-9%
SMILES	VACV Venus inh	VACV mCherry inh	FMDV antiviral	Giardia FBPA inh
COC(=O)c1c(N)sc(C(=O)NCCc2ccccc2)c1C	-16%	i	6.3µM*	15%
Cc1c(CN(C)C(=O)CSc2nc(-c3ccco3)cc(C(F)(F)F)n2)cnn1C	-15%	-16%	.	4%
Cc1cccc(Nc2c3c(nc4ccccc24)CCC3)c1	-20%	-18%	?	-2%
CC(=O)OCOC(=O)CNc1ccccc1OCCOc1ccccc1NCC(=O)OCOC(C)=O	.	.	.	-8%
COc1ccccc1N1C(=O)c2cccnc2C1=O	.	.	-1%	6%
COc1ccc(C2=Nn3c(nnc3-c3cccc(OC)c3OC)SC2)c(OC)c1	.	.	.	7%
COc1ccc(C(=O)Nc2sc3c(c2C(N)=O)CCCC3)cc1OC	.	.	16%	2%
COc1ccc(C2=NN(C(=O)COc3ncnc4ccccc34)C(c3ccco3)C2)cc1 (stereo not drawn)	-17%	-12%	-13%	1%
CCC1CN(CC(=O)NC(C)CO)Cc2cc(OC)ccc2O1 (stereo not drawn)	-5%	-16%	4%	.
CC(C)(C)c1ccc(NC(=O)COC(=O)c2ccccc2OCC(=O)Nc2ccc(Br)cc2)cc1	-25%	-22%	.	.
CCC[N+](C)(C)c1ccc(/C=C/c2ccncc2)cc1	i	211%	.	.
O=C(NCCc1ccccn1)c1cnn(-c2ncc3c(n2)-c2ccccc2CC3)c1C1CC1	-22%	-28%	-27%	.
CCS(=O)(=O)c1ccc(OC)c(N=Nc2ccc(O)c3ncccc23)c1	-23%	?	?	15%
COc1cccc(/C=C/C(=O)NNC(=O)CCN2CCN(Cc3ccccc3)CC2)c1	-22%	?	-24%	3%
COc1ccc(C2=NS(=O)(=O)N(C)C(C(=O)N3CCc4ccccc4C3)=C2)cc1OC	-7%	-21%	28µM*	7%
O=C(CCn1cncn1)NCC1Cc2cc(-c3ccsc3)cc(Cl)c2O1 (stereo not drawn)	-13%	-3%	3%	.
CCCc1nn2c(=O)cc(COC(=O)c3cccc(NC(=O)COc4ccc(F)cc4)c3)nc2s1	-15%	-18%	-12%	.
O=C(C[n+]1cc(Br)cc2ccccc21)c1ccc(O)c(O)c1	-11%	-13%	.	.
O=C(c1cnsn1)N1CCOc2ccc(CN3CCOCC3)cc2C1	-9%	-12%	18%	.
COc1ccc(C(=O)c2coc3c2C(=O)C(=O)c2ccccc2-3)cc1	?	-13%	41%	7.1µM*
O=c1[nH]nc(CNc2ccc(O)cc2)c2ccccc12	17%	10%	-12%	18µM*
CCN(c1ccccc1)S(=O)(=O)c1ccc(C(=O)Nc2nnc(COC)o2)cc1	-17%	.	-17%	?
FC(F)(F)c1cccc(Nc2nc3nonc3nc2Nc2ccc(Cl)cc2)c1	1.8µM*	2µM*	?	.
COc1cc(=O)n2c(c1C(=O)NC(C)c1ccco1)CCN(Cc1ccc3nsnc3c1)CC2 (stereo not drawn)	-4%	-10%	0%	.
O=C(CCS(=O)(=O)c1ccccc1)Nc1ccccn1	-6%	-7%	4%	10%
SMILES	VACV Venus inh	VACV mCherry inh	FMDV antiviral	Giardia FBPA inh
CC/C(=C\c1oc2cc3ccccc3cc2[n+]1CC)Nc1ccccc1	?	?	22µM*	?
CCC(=O)[C@@H](C)[C@@H](OC(C)=O)[C@H](C)C[C@@H](C)[C@H]1OC(=O)C[C@@]2(O)CC=C(C)C(O2)C(C)=CCCC[C@H](O[C@H]2C[C@@H](OC(N)=O)[C@H](OC(C)=O)[C@@H](C)O2)C=C[C@H](C)C[C@H]1C	?	-17%	-29%	.
Cc1cc(C)c(NC(=S)N(CCN(C)C)Cc2cccs2)c(C)c1	-5%	-22%	1%	6%
C#CC(=O)N(c1cccc(OC)c1)C(C(=O)NC1CCCC1)c1cccs1 (stereo not drawn)	14µM*	20µM*	.	-1%
Cc1oc(-c2cccc(Cl)c2)nc1CN1CCC(C(=O)NC(C)c2ccccc2)CC1 (stereo not drawn)	?	?	35µM*	.
COc1cccc(/C=N/NC(=O)c2nc(-c3ccccc3)cc(-c3ccccc3)n2)c1O	-17%	-21%	0%	-12%
